# From the supplement of paper PMC12819154, “High-throughput peptide-centric local stability assay extends protein–ligand identification to membrane proteins, tissues and bacteria” (Nature Structural & Molecular Biology, 2025)
# Compound: Cc1nc(Nc2ncc(C(=O)Nc3c(C)cccc3Cl)s2)cc(N2CCN(CCO)CC2)n1 [dasatinib]
# Assay: log2 fold change of tryptic peptide abundance, ligand vs vehicle (limited proteolysis) (log2 ratio); higher = more trypsin-susceptible (destabilized)
# Conditions: ligand concentration: 5 uM; sample: K562 cleared lysate
# Sequence of UniProt Q8IVH8 (Q8IVH8 whole entry): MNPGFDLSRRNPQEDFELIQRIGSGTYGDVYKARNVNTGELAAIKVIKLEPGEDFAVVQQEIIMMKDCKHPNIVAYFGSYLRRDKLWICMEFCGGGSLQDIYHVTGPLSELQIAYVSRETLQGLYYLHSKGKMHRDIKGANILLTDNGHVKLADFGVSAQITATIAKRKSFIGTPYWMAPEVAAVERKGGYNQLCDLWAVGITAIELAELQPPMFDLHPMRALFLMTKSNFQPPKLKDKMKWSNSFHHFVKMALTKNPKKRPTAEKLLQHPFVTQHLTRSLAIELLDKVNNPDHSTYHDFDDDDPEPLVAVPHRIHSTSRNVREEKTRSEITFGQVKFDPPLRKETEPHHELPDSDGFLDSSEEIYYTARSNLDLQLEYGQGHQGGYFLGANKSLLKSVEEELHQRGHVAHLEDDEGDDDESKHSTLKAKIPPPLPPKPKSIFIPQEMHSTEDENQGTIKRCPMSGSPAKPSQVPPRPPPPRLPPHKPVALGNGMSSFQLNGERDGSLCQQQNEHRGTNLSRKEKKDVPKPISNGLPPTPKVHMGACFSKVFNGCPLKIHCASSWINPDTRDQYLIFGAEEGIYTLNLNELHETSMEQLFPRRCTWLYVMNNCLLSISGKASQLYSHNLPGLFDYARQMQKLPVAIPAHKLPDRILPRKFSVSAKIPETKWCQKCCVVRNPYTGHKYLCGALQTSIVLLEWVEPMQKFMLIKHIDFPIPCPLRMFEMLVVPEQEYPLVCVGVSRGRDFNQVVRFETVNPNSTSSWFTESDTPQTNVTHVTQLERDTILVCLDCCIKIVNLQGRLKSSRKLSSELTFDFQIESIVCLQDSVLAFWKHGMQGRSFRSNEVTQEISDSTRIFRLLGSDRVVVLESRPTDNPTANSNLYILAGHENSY
# Sequence of UniProt Q9NRN7 (Q9NRN7 whole entry): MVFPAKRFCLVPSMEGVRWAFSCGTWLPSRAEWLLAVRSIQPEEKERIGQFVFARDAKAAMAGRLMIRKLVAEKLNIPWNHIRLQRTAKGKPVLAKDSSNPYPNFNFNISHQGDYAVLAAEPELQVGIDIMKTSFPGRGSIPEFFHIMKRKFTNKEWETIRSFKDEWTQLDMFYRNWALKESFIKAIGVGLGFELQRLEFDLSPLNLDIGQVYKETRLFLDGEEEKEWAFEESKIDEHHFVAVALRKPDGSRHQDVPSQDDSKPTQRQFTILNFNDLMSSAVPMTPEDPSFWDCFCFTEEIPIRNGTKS
# Sequence of UniProt Q13177 (Q13177 whole entry): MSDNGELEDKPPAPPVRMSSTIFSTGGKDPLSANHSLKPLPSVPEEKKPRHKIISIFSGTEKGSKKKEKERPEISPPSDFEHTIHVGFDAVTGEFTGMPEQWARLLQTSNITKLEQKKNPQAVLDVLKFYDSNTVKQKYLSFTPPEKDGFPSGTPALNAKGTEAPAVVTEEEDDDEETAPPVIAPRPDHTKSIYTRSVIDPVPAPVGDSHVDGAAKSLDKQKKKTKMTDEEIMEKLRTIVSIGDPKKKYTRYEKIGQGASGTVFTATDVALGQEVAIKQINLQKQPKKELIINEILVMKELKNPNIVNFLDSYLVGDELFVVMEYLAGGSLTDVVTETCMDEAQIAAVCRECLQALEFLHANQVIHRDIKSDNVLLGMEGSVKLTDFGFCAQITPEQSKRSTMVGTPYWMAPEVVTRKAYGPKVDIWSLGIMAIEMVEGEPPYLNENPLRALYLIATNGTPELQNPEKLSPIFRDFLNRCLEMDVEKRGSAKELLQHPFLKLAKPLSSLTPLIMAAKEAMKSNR
# Sequence of UniProt Q13418 (Q13418 whole entry): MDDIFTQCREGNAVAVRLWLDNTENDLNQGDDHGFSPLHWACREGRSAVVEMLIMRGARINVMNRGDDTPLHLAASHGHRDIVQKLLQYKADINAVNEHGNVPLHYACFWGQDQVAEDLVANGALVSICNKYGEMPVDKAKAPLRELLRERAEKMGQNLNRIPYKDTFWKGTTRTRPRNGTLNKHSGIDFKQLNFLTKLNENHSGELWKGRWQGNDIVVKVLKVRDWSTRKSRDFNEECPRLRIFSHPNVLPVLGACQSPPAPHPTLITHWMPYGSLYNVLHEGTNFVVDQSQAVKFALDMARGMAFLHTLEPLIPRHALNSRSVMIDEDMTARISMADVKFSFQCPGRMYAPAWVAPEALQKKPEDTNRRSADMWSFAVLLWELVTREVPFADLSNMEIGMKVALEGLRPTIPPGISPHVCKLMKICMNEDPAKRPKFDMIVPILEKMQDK
# Sequence of UniProt Q9P289 (Q9P289 whole entry, looked up): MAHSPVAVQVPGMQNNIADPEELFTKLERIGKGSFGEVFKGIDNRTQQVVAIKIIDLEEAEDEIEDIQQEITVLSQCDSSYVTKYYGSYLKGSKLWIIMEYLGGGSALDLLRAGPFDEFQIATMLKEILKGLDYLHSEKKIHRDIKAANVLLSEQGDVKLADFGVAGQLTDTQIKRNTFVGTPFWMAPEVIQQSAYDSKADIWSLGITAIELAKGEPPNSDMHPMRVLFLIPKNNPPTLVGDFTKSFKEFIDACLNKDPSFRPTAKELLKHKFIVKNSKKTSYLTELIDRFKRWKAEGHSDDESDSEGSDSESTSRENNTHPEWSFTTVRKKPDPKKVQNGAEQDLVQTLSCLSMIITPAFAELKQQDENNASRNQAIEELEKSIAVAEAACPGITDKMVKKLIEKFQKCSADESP
# Sequence of UniProt Q9UKE5 (Q9UKE5 whole entry, looked up): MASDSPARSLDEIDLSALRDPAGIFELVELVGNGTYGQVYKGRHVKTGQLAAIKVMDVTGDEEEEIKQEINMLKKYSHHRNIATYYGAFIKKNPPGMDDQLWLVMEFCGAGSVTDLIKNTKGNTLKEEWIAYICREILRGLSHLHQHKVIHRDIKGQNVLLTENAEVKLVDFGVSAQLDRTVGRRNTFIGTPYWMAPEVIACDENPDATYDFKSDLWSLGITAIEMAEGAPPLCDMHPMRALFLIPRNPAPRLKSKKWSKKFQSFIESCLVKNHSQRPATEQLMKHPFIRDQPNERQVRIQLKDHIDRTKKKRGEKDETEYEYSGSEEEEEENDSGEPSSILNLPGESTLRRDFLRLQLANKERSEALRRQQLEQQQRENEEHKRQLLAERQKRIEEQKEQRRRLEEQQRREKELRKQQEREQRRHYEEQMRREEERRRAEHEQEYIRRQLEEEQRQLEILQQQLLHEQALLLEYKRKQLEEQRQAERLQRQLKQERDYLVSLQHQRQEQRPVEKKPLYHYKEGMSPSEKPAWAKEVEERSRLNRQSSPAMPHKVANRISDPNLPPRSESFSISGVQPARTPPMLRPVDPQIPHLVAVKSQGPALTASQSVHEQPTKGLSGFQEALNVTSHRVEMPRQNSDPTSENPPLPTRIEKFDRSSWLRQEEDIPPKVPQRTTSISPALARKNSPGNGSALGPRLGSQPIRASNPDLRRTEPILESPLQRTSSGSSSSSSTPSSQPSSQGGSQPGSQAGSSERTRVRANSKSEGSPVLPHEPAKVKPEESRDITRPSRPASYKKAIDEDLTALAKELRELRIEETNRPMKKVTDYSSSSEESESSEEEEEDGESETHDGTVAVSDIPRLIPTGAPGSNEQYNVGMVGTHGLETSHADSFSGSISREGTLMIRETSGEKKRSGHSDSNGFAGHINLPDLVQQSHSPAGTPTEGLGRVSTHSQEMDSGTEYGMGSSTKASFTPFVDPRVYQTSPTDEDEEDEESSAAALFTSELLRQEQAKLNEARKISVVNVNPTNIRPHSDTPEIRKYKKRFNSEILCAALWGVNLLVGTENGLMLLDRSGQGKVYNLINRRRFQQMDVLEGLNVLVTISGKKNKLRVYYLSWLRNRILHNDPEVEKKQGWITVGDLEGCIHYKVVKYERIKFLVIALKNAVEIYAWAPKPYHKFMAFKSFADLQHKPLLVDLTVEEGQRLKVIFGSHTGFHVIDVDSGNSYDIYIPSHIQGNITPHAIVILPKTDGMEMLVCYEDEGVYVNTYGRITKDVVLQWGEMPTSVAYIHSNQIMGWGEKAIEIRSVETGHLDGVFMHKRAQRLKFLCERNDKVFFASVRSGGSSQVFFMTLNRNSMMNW
# Sequence of UniProt Q9Y2U5 (Q9Y2U5 whole entry): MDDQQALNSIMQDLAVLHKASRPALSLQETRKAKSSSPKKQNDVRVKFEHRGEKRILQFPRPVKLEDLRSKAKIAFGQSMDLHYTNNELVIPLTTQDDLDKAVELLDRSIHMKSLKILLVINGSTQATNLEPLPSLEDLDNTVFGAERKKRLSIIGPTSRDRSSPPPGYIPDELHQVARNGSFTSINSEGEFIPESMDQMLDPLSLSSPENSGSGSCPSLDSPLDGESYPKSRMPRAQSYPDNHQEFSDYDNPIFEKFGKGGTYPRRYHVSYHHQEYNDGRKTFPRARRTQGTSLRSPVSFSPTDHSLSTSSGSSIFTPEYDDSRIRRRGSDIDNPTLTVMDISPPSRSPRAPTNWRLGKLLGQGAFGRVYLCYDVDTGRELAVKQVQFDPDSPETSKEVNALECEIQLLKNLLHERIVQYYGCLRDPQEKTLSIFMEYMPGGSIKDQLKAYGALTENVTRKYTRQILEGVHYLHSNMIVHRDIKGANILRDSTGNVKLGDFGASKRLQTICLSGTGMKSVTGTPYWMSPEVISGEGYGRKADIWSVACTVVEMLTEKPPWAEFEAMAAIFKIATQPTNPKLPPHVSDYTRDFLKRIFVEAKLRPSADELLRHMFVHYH
# Sequence of UniProt P55263 (P55263 whole entry, looked up): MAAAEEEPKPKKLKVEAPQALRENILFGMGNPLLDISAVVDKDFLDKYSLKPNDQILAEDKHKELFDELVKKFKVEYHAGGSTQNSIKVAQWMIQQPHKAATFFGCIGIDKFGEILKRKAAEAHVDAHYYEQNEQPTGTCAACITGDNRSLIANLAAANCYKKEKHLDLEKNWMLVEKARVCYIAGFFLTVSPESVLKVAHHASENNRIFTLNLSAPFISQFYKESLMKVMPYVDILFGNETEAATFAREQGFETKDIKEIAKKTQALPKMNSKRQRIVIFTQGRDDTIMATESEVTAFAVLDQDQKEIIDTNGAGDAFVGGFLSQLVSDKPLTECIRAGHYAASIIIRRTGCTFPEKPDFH
row,Target,log2 fold change
1,"UniProt Q9P289 (peptide sequence: GSFGEVFK, peptide start residue: 33)",-0.606
2,"UniProt Q02750 (peptide sequence: SYMSPER, peptide start residue: 228)",1.37
3,"MAPK14 (peptide sequence: DLLIDEWK, peptide start residue: 331) (UniProt Q16539)",-1.32
4,"UniProt Q16512 (peptide sequence: VLLSEFRPSGELFAIK, peptide start residue: 629)",1.18
5,"AASDHPPT (peptide sequence: IGQFVFAR, peptide start residue: 48) (UniProt Q9NRN7)",-0.547
6,"ABHD4 (peptide sequence: VAGPWGPGLVQR, peptide start residue: 209) (UniProt Q8TB40)",0.933
7,"TNK1 (peptide sequence: VADFGLVRPLGGAR, peptide start residue: 261) (UniProt Q13470)",-0.538
8,"TNIK (peptide sequence: NHSQRPATEQLMK, peptide start residue: 273) (UniProt Q9UKE5)",-0.606
9,"PYGB (peptide sequence: GLAGLGDVAEVR, peptide start residue: 18) (UniProt P11216)",-0.49
10,"RIPK2 (peptide sequence: KTEYPDVAWPLR, peptide start residue: 110) (UniProt O43353)",-1.34
11,"GAK (peptide sequence: AIIQEVCFMK, peptide start residue: 81) (UniProt O14976)",-2.44
12,"TEC (peptide sequence: GCLLNFLR, peptide start residue: 448) (UniProt P42680)",-2.98
13,"MAP4K5 (peptide sequence: LLTHTFVAQPGLSR, peptide start residue: 271) (UniProt Q9Y4K4)",-0.838
14,"UniProt Q8N4C8 (peptide sequence: NIATYYGAFIK, peptide start residue: 81)",-0.397
15,"Jak2 (peptide sequence: VLPQDKEYYK, peptide start residue: 1000) (UniProt O60674)",-0.993
16,"ADK (peptide sequence: TGCTFPEKPDFH, peptide start residue: 351) (UniProt P55263)",-0.858
17,"JAK1 (peptide sequence: NVLVESEHQVK, peptide start residue: 1008) (UniProt P23458)",-1.51
18,"ILK (peptide sequence: DFNEECPR, peptide start residue: 234) (UniProt Q13418)",0.893
19,"CSK (peptide sequence: SGWALNMK, peptide start residue: 186) (UniProt P41240)",-0.697
20,"UniProt P07947 (peptide sequence: LTTVCPTVKPQTQGLAK, peptide start residue: 251)",2.59
21,"UniProt Q9Y2U5 (peptide sequence: LLGQGAFGR, peptide start residue: 361)",-0.631
22,"LIMK2 (peptide sequence: GFFGQAIK, peptide start residue: 340) (UniProt P53671)",-1.19
23,"PYGL (peptide sequence: NLAENISR, peptide start residue: 271) (UniProt P06737)",-0.422
24,"MAP3K4 (peptide sequence: LGDFGCSVK, peptide start residue: 1479) (UniProt Q9Y6R4)",-1.67
25,"UniProt Q16513 (peptide sequence: IFETVNSVR, peptide start residue: 708)",0.751
26,"PAK2 (peptide sequence: LLQTSNITK, peptide start residue: 105) (UniProt Q13177)",0.206
27,"ARAF (peptide sequence: RLLSDCLK, peptide start residue: 544) (UniProt P10398)",0.619
28,"MAP4K3 (peptide sequence: RNPQEDFELIQR, peptide start residue: 10) (UniProt Q8IVH8)",-1.06
29,"ULK3 (peptide sequence: VIELPLRPLLSR, peptide start residue: 230) (UniProt Q6PHR2)",-0.336
